Reference: PubChem BioAssay AID1159580 (chemical genetic matrix, 2015)
Where “and” joins values, the source holds several entries; their conditions need not be identical. Equal values may be shown once. In all, about 5,500 compounds went through this assay and about 2,000 (36%) were called active. About 18% were inconclusive and are not listed. Cut-off read from the data, not from the text of the source: active = normalized growth mostly below about 0.91 (no sharp cut-off); inconclusive = no clear call, values can overlap the other calls; inactive = mostly above about 0.92. The list shows a part of the results.

Assay: chemical genetic growth profiling, strain panel (AID 1159580);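 note: tested at 20 µM; growth read once vehicle control cultures reached saturation at 30 °C; 1 = growth at the plate median or of vehicle wells; lower values mean less growth of the strain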
Settings: growth OD

Measured: normalized growth

Cc1cc(C(C)(C)C)cc(C)c1CC1=NCCN1
inactive: S. cerevisiae deletion strains, locus YJR075W, strain HOC1, active compounds read low 1.02 | S. cerevisiae deletion strains, locus YKL009W, strain mrt4, active compounds read low 1.03 | S. cerevisiae deletion strains, locus YKL068W, active compounds read low 1 | S. cerevisiae deletion strains, locus YKL085W, strain MDH1 (second series), active compounds read low 1.02 | S. cerevisiae deletion strains, locus YKL085W, strain MDH1, active compounds read low 1.02 | S. cerevisiae deletion strains, locus YKL160W, strain elf1, active compounds read low 1.01 | S. cerevisiae deletion strains, locus YKL190W, strain CNB1, active compounds read low 1.02 | S. cerevisiae deletion strains, locus YKR001C, strain vps1, active compounds read low 0.99 | S. cerevisiae deletion strains, locus YKR026C, strain gcn3, active compounds read low 1.01 | S. cerevisiae deletion strains, locus YKR091W, strain srl3, active compounds read low 0.996 | S. cerevisiae deletion strains, locus YLL001W, strain dnm1, active compounds read low 1.03 | S. cerevisiae deletion strains, locus YLL026W, active compounds read low 0.995 | S. cerevisiae deletion strains, locus YLL041C, strain sdh2, active compounds read low 1 | S. cerevisiae deletion strains, locus YLR027C, strain aat2, active compounds read low 1.01 | S. cerevisiae deletion strains, locus YLR039C, strain RIC1, active compounds read low 0.992 | S. cerevisiae deletion strains, locus YLR058C, strain SHM2, active compounds read low 1.02 | S. cerevisiae deletion strains, locus YLR102C, strain apc9, active compounds read low 0.996 | S. cerevisiae deletion strains, locus YLR113W, strain HOG1, active compounds read low 0.997 | S. cerevisiae deletion strains, locus YLR221C, strain rsa3, active compounds read low 0.969 | S. cerevisiae deletion strains, locus YLR258W, strain gsy2, active compounds read low 1 | S. cerevisiae deletion strains, locus YLR262C, strain YPT6 (second series), active compounds read low 1.03 | S. cerevisiae deletion strains, locus YLR262C, strain YPT6, active compounds read low 1.06 | S. cerevisiae deletion strains, locus YLR268W, strain sec22, active compounds read low 0.983 | S. cerevisiae deletion strains, locus YLR320W, strain mms22, active compounds read low 0.99 | S. cerevisiae deletion strains, locus YLR330W, strain CHS5, active compounds read low 1.01 | S. cerevisiae deletion strains, locus YLR342W, strain FKS1 (second series), active compounds read low 0.99 | S. cerevisiae deletion strains, locus YLR342W, strain FKS1, active compounds read low 1 | S. cerevisiae deletion strains, locus YLR357W, strain rsc2, active compounds read low 1 | S. cerevisiae deletion strains, locus YLR370C, strain arc18, active compounds read low 1.01 | S. cerevisiae deletion strains, locus YLR371W, strain rom2, active compounds read low 1 | S. cerevisiae deletion strains, locus YLR384C, strain iki3, active compounds read low 1 | S. cerevisiae deletion strains, locus YLR418C, strain cdc73, active compounds read low 0.995 | S. cerevisiae deletion strains, locus YML016C, strain PPZ1, active compounds read low 1.01 | S. cerevisiae deletion strains, locus YML032C, strain rad52, active compounds read low 0.994 | S. cerevisiae deletion strains, locus YML120C, strain ndi1, active compounds read low 1.01 | S. cerevisiae deletion strains, locus YML124C, strain tub3, active compounds read low 0.996 | S. cerevisiae deletion strains, locus YMR058W, strain fet3, active compounds read low 1.01 | S. cerevisiae deletion strains, locus YMR078C, strain ctf18, active compounds read low 0.991 | S. cerevisiae deletion strains, locus YMR125W, strain sto1, active compounds read low 0.981 | S. cerevisiae deletion strains, locus YMR129W, active compounds read low 1 | S. cerevisiae deletion strains, locus YMR205C, strain PFK2, active compounds read low 1.02 | S. cerevisiae deletion strains, locus YMR223W, strain ubp8, active compounds read low 1 | S. cerevisiae deletion strains, locus YMR231W, strain pep5, active compounds read low 1 | S. cerevisiae deletion strains, locus YMR263W, strain SAP30, active compounds read low 1.02 | S. cerevisiae deletion strains, locus YMR307W, strain GAS1, active compounds read low 1.02 and 0.994 | S. cerevisiae deletion strains, locus YNL067W, strain RPL9B, active compounds read low 1.02 | S. cerevisiae deletion strains, locus YNL071W, strain lat1, active compounds read low 0.998 | S. cerevisiae deletion strains, locus YNL128W, strain TEP1, active compounds read low 1.03 and 0.994 | S. cerevisiae deletion strains, locus YNL153C, strain GIM3, active compounds read low 1 and 0.97 | S. cerevisiae deletion strains, locus YNL175C, strain NOP13, active compounds read low 1.02 | S. cerevisiae deletion strains, locus YNL183C, strain NPR1, active compounds read low 0.96 | S. cerevisiae deletion strains, locus YNL197C, strain WHI3, active compounds read low 1.01 | S. cerevisiae deletion strains, locus YNL209W, strain ssb2, active compounds read low 0.998 | S. cerevisiae deletion strains, locus YNL224C, strain SQS1, active compounds read low 0.987 | S. cerevisiae deletion strains, locus YNL233W, strain BNI4, active compounds read low 1.02 | S. cerevisiae deletion strains, locus YNL248C, strain rpa49, active compounds read low 0.948 | S. cerevisiae deletion strains, locus YNL250W, strain rad50, active compounds read low 1.01 | S. cerevisiae deletion strains, locus YNL271C, strain bni1, active compounds read low 0.986 | S. cerevisiae deletion strains, locus YNL298W, strain CLA4, active compounds read low 0.992 | S. cerevisiae deletion strains, locus YNL307C, strain MCK1, active compounds read low 1.01 | S. cerevisiae deletion strains, locus YNL322C, strain KRE1 (second series), active compounds read low 1.01 | S. cerevisiae deletion strains, locus YNL322C, strain KRE1, active compounds read low 1.02 | S. cerevisiae deletion strains, locus YNR049C, strain mso1, active compounds read low 0.998 | S. cerevisiae deletion strains, locus YNR052C, strain pop2, active compounds read low 0.997 | S. cerevisiae deletion strains, locus YOL006C, strain TOP1, active compounds read low 0.984 | S. cerevisiae deletion strains, locus YOL012C, strain htz1 1.06 | S. cerevisiae deletion strains, locus YOL147C, strain pex11, active compounds read low 0.998 | S. cerevisiae deletion strains, locus YOR001W, strain rrp6, active compounds read low 1.02 | S. cerevisiae deletion strains, locus YOR061W, strain CKA2, active compounds read low 1.01 | S. cerevisiae deletion strains, locus YOR069W, strain VPS5, active compounds read low 1.02 | S. cerevisiae deletion strains, locus YOR070C, strain gyp1, active compounds read low 0.992 | S. cerevisiae deletion strains, locus YOR080W, strain dia2, active compounds read low 1.01 | S. cerevisiae deletion strains, locus YOR083W, strain WHI5 (second series), active compounds read low 0.992 | S. cerevisiae deletion strains, locus YOR083W, strain WHI5, active compounds read low 0.99 | S. cerevisiae deletion strains, locus YOR106W, strain vam3, active compounds read low 1.03 | S. cerevisiae deletion strains, locus YOR136W, strain idh2, active compounds read low 0.997 | S. cerevisiae deletion strains, locus YOR144C, strain elg1, active compounds read low 1 | S. cerevisiae deletion strains, locus YOR184W, strain ser1, active compounds read low 1 | S. cerevisiae deletion strains, locus YOR231W, strain MKK1, active compounds read low 1 | S. cerevisiae deletion strains, locus YOR265W, strain rbl2, active compounds read low 1 | S. cerevisiae deletion strains, locus YOR270C, strain vph1, active compounds read low 1 | S. cerevisiae deletion strains, locus YOR290C, strain snf2, active compounds read low 0.975 | S. cerevisiae deletion strains, locus YOR316C, strain cot1, active compounds read low 0.997 | S. cerevisiae deletion strains, locus YPL051W, strain arl3, active compounds read low 1.01 | S. cerevisiae deletion strains, locus YPL055C, strain LGE1, active compounds read low 1.04 | S. cerevisiae deletion strains, locus YPL078C, strain atp4, active compounds read low 1.03 | S. cerevisiae deletion strains, locus YPL106C, strain sse1, active compounds read low 0.996 | S. cerevisiae deletion strains, locus YPL240C, strain hsp82, active compounds read low 0.991 | S. cerevisiae deletion strains, locus YPL241C, strain CIN2, active compounds read low 1.01 and 1 | S. cerevisiae deletion strains, locus YPL256C, strain CLN2, active compounds read low 0.949 | S. cerevisiae deletion strains, locus YPR119W, strain clb2, active compounds read low 0.995 | S. cerevisiae deletion strains, locus YPR141C, strain kar3, active compounds read low 1.01 | S. cerevisiae deletion strains, locus YPR163C, strain tif3, active compounds read low 1 | S. cerevisiae deletion strains, locus YPR167C, strain met16, active compounds read low 0.997 | S. cerevisiae deletion strains, strain wtn01, active compounds read low 0.994 | S. cerevisiae strains, strain wild type, active compounds read low 1.01
